Assay results taken from PubChem BioAssay (NCATS).
Records with an inconclusive call do not appear. Activity calls are given as the source filed them. Calls follow the shape of the dose curve; as a rule, active = well fitted curve in the direction sought with a large enough effect; inconclusive = small, poorly fitted or top-dose-only effect, or another doubt; inactive = no such curve, though single readings can be large; an effect the other way counts as inactive or inconclusive.

Assays:
[1] = Quantitative High-Throughput drug screen in 47 multiple myeloma cell lines against the NCATS MIPE library collection: FR4_PLB cell viability assay (AID 1918924; also: nearly all actives have a fitted effect of over 35% in size)
Method in brief: (§1)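 Myeloma cell lines, 500 cells per well, exposed to MIPE 4.0 library compounds for 48 h at 37C, 5% CO2. Viability from ATP by CellTiter-Glo luminescence; normalised to DMSO (100%) and media-only (0%) wells.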

[2] = Quantitative High-Throughput drug screen in 47 multiple myeloma cell lines against the NCATS MIPE library collection: Delta47_JCRB cell viability assay (AID 1918925; also: nearly all actives have a fitted effect of over 45% in size)
Method in brief: (§2)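 Relative luminescence from CellTiter-Glo served as the viability signal, referenced to DMSO-treated (100%) and cell-free medium (0%) controls. Treatment lasted 48 hours at 37C with 500 cells per well.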

[3] = Quantitative High-Throughput drug screen in 47 multiple myeloma cell lines against the NCATS MIPE library collection: EJM_DSMZ cell viability assay (AID 1918926; also: nearly all actives have a fitted effect of over 30% in size)
Method in brief: as §2

[4] = Quantitative High-Throughput drug screen in 47 multiple myeloma cell lines against the NCATS MIPE library collection: AMO1_DSMZ cell viability assay (AID 1918927; also: nearly all actives have a fitted effect of over 30% in size)
Method in brief: as §2

[5] = Quantitative High-Throughput drug screen in 47 multiple myeloma cell lines against the NCATS MIPE library collection: ARP1_JJKsccF8 cell viability assay (AID 1918928; also: nearly all actives have a fitted effect of over 40% in size)
Method in brief: (§3)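 Myeloma cells, 500 per well, were exposed to MIPE 4.0 drugs by pin transfer for 48 h at 37 °C, 5% CO2. Viability was read as ATP luminescence with CellTiter-Glo, normalised to DMSO-only (100%) and medium-only (0%) wells.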

[6] = Quantitative High-Throughput drug screen in 47 multiple myeloma cell lines against the NCATS MIPE library collection: Karpas620_DSMZ cell viability assay (AID 1918959); also: nearly all actives have a fitted effect of over 30% in size
Method in brief: as §1

[7] = Quantitative High-Throughput drug screen in 47 multiple myeloma cell lines against the NCATS MIPE library collection: KMM1_JCRB cell viability assay (AID 1918960); also: nearly all actives have a fitted effect of over 30% in size
Method in brief: as §3

[8] = Quantitative High-Throughput drug screen in 47 multiple myeloma cell lines against the NCATS MIPE library collection: Karpas417_ECACC cell viability assay (AID 1918961); conditions: Karpas417 myeloma viability, CellTiter-Glo ATP luminescence, 48 h; viability (% of DMSO): at 45.8 µM (top of the series)
Method in brief: as §1

[9] = Quantitative High-Throughput drug screen in 47 multiple myeloma cell lines against the NCATS MIPE library collection: KHM11_PLB cell viability assay (AID 1918962); also: nearly all actives have a fitted effect of over 35% in size
Method in brief: as §1

[10] = Quantitative High-Throughput drug screen in 47 multiple myeloma cell lines against the NCATS MIPE library collection: JIM3_ECACC cell viability assay (AID 1918963; also: nearly all actives have a fitted effect of over 35% in size)
Method in brief: as §1

[11] = Quantitative High-Throughput drug screen in 47 multiple myeloma cell lines against the NCATS MIPE library collection: JIM1_ECACC cell viability assay (AID 1918964)
Method in brief: as §2

[12] = Quantitative High-Throughput drug screen in 47 multiple myeloma cell lines against the NCATS MIPE library collection: INA6_PLB cell viability assay (AID 1918965; also: nearly all actives have a fitted effect of over 55% in size)
Method in brief: as §1

[13] = Quantitative High-Throughput drug screen in 47 multiple myeloma cell lines against the NCATS MIPE library collection: H1112_PLB cell viability assay (AID 1918967; also: nearly all actives have a fitted effect of over 30% in size)
Method in brief: as §2

[14] = Quantitative High-Throughput drug screen in 47 multiple myeloma cell lines against the NCATS MIPE library collection: KMS27_JCRB cell viability assay (AID 1918970); also: nearly all actives have a fitted effect of over 30% in size
Method in brief: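 CellTiter-Glo luminescence after 48 h drug exposure at 37 °C; 500 cells/well, 1536-well format, pin-tool compound addition; DMSO = 100%, media-only = 0% viability.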

[15] = Quantitative High-Throughput drug screen in 47 multiple myeloma cell lines against the NCATS MIPE library collection: KMS12BM_JCRB cell viability assay (AID 1918971); also: nearly all actives have a fitted effect of over 35% in size
Method in brief: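 Viability readout: CellTiter-Glo luminescence following 5 min room-temperature incubation with reagent. Prior exposure: 48 h, 37C, humidified 5% CO2, 500 cells per well.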

[16] = Quantitative High-Throughput drug screen in 47 multiple myeloma cell lines against the NCATS MIPE library collection: KMS12PE_JCRB cell viability assay (AID 1918972); also: nearly all actives have a fitted effect of over 30% in size
Method in brief: as §1

[17] = Quantitative High-Throughput drug screen in 47 multiple myeloma cell lines against the NCATS MIPE library collection: KMS20_JCRB cell viability assay (AID 1918973); also: nearly all actives have a fitted effect of over 45% in size
Method in brief: as §2

[18] = Quantitative High-Throughput drug screen in 47 multiple myeloma cell lines against the NCATS MIPE library collection: ARD_JJKsccE7 cell viability assay (AID 1918929)
Method in brief: as §2

[19] = Quantitative High-Throughput drug screen in 47 multiple myeloma cell lines against the NCATS MIPE library collection: JJN3_DSMZ cell viability assay (AID 1918966; also: nearly all actives have a fitted effect of over 50% in size)
Method in brief: as §2

[20] = Quantitative High-Throughput drug screen in 47 multiple myeloma cell lines against the NCATS MIPE library collection: Karpas25_ECACC cell viability assay (AID 1918968; also: nearly all actives have a fitted effect of over 35% in size)
Method in brief: as §2

Measured: Potency
Potency is read from the fitted curve at half-maximal effect.

O=C(NCc1ccccc1)c1csc(Nc2ccncn2)n1
active: [1] 14.8 µM | [2] 14.8 µM | [3] 18.7 µM | [4] 9.35 µM | [5] 23.5 µM | [6] 6.62 µM | [7] 9.35 µM | [8] 10.5 µM | [9] 20.9 µM | [10] 14.8 µM | [11] 6.62 µM | [12] 11.8 µM | [13] 13.2 µM | [14] 7.43 µM | [15] 14.8 µM | [16] 8.33 µM | [17] 14.8 µM

CC(C)(C(=O)NCC(F)(F)C(F)(F)F)C(=O)N[C@@H]1C(=O)Nc2ccccc2-c2ccccc21
inactive: [1] | [3] | [5] | [15]
active: [2] 20.9 µM | [4] 18.7 µM | [6] 2.35 µM | [7] 18.7 µM | [12] 18.7 µM | [13] 16.6 µM | [14] 1.32 µM | [16] 16.6 µM

CC(C)C(C)C=CC(C)C1CCC2C3=CC=C4CC(O)CCC4(C)C3CCC21C (stereo not drawn)
active: [6] 18.7 µM
not listed: [9] | [11] | [12] | [14] | [17] | [19] | [20]
inactive: all other assays above

CC(=O)Nc1ccc([C@H](C)C(=O)Nc2ncc(C(C)C)s2)cc1
active: [1] 1.87 µM | [2] 1.48 µM | [3] 0.743 µM | [4] 0.662 µM | [5] 2.64 µM | [6] 2.35 µM | [7] 5.26 µM | [9] 4.69 µM | [10] 7.43 µM | [11] 1.66 µM | [12] 4.18 µM | [13] 4.18 µM | [15] 2.35 µM | [17] 3.32 µM

O=C(O)CCC1CCC(c2cc(F)ccc2F)(S(=O)(=O)c2ccc(Cl)cc2)CC1 (stereo not drawn)
active: [2] 5.9 µM | [4] 5.9 µM | [7] 16.6 µM | [12] 3.32 µM | [13] 9.35 µM | [20] 8.33 µM | [14] 2.64 µM | [16] 13.2 µM | [17] 5.26 µM
inactive: [1] | [3] | [5] | [10] | [19]

C=C1C(=O)[C@@]23C(CC[C@@H]1[C@H]2O)[C@@]12CO[C@]3(O)[C@@H](O)[C@@H]1C(C)(C)CC[C@@H]2O (stereo partly drawn)
active: [1] 6.62 µM | [2] 3.72 µM | [3] 2.96 µM | [4] 1.48 µM | [18] 1.48 µM | [6] 0.935 µM | [7] 2.35 µM | [9] 5.26 µM | [10] 10.5 µM | [11] 1.05 µM | [12] 1.18 µM | [19] 2.09 µM | [13] 18.7 µM | [14] 1.87 µM | [15] 9.35 µM | [16] 2.09 µM | [17] 2.35 µM

N#CC(=C(N)Sc1ccccc1N)C(C#N)=C(N)Sc1ccccc1N
active: [1] 7.43 µM | [2] 16.6 µM | [3] 10.5 µM | [4] 18.7 µM | [18] 20.9 µM | [6] 16.6 µM | [7] 18.7 µM | [9] 0.662 µM | [10] 18.7 µM | [11] 16.6 µM | [12] 16.6 µM | [20] 8.33 µM | [14] 18.7 µM | [16] 23.5 µM
inactive: [15]

CC(C)(C)COc1ccc(-n2cc(C(=O)O)cn2)cc1C#N
not listed: [5] | [8] | [11] | [17] | [20]
inactive: all other assays above

O=C(CCCCCCC(=O)Nc1ccccc1)NO
active: [1] 2.35 µM | [2] 1.32 µM | [3] 7.43 µM | [4] 1.05 µM | [5] 0.833 µM | [18] 1.18 µM | [6] 3.32 µM | [7] 1.32 µM | [8] 1.05 µM | [9] 7.43 µM | [10] 5.9 µM | [11] 2.35 µM | [12] 0.935 µM | [19] 3.32 µM | [13] 4.18 µM | [20] 1.48 µM | [14] 3.72 µM | [15] 2.35 µM | [16] 1.66 µM

COc1cc2nc(-c3ccc(N4CCN(C)CC4)cc3)nc(NCCN3CCOCC3)c2cc1OC
active: [1] 0.0296 µM | [2] 0.148 µM | [3] 0.0264 µM | [4] 0.148 µM | [18] 0.296 µM | [6] 0.118 µM | [7] 0.0469 µM | [8] 0.0166 µM | [9] 0.235 µM | [10] 0.148 µM | [11] 0.166 µM | [12] 0.0372 µM | [20] 0.0105 µM | [14] 0.0332 µM | [15] 0.166 µM | [16] 0.209 µM | [17] 0.105 µM
